Bioassay records (PubChem BioAssay)
PNC assembly inh – blocks assembly of the perinucleolar compartment. PC3M PTB-GFP, PNC prevalence imaging, 16 h; hits give low values. activity change (PNC), negative = inhibition, % at 10 µM. hit rate 3.1% among 140,000;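 active means readout at or below -70, meaning at least 70% loss of cells showing the perinucleolar compartment, a nuclear body marking cancer cells; inconclusive means readout between -30 and a set limit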;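 further: plate controls were DMSO wells for no effect and camptothecin positive control wells for full effect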
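PC3M cells stably expressing PTB-GFP, 750–1000 cells/well, treated 16 h at 37 °C with compound (23 nl of library stock), in duplicate. After paraformaldehyde fixation and Hoechst stain, imaged at 20x; PNC prevalence scored by image analysis.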
HPGD block – inhibitors of human 15-hydroxyprostaglandin dehydrogenase (HPGD) | P15428 | AID 894 | Potency, µM, without a hit: at the highest dose activity change, negative = inhibition, usual class: inhibitors | purified HPGD, NADH fluorescence kinetic, PGE2 substrate | hit rate 4.3% among 150,000; further: potency means the concentration at half of the fitted maximal effect
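NADH formation kinetics: reaction with 30 uM PGE2 and 1 mM NAD+ (final), 20 nM enzyme, Tris-HCl pH 8 with Tween 20, after 15 min compound preincubation at room temperature. Fluorescence change, last versus first of five reads.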
ALDH1A1 inh – blocks purified human ALDH1A1 activity; hit rate 7.3% among 220,000; Purified ALDH1A1, NADH fluorescence, propionaldehyde substrate; Potency, µM (highest dose often 75.3 µM), inactives show at the highest dose activity, negative = inhibition, usual class: inhibitors; P00352;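 further: potency means the concentration at half of the fitted maximal effect; plate controls were no enzyme wells and a reference inhibitor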
Target sequence (P00352 whole entry, looked up): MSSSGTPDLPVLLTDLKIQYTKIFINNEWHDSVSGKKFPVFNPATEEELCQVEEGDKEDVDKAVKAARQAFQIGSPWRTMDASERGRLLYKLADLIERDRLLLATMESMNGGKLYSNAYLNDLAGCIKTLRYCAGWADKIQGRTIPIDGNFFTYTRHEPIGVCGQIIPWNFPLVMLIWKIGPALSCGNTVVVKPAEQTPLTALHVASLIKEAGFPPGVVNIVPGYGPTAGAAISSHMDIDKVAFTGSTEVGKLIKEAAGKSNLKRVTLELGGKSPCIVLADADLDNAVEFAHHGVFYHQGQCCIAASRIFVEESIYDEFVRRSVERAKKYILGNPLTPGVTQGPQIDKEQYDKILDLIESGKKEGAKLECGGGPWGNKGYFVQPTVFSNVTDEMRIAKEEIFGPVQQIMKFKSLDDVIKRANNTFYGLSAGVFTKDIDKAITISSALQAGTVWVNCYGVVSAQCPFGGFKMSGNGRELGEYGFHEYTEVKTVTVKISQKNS
ALOX12 inhib – blocks human 12-lipoxygenase activity; purified 12-hLO, xylenol orange hydroperoxide absorbance; Potency, µM (series often up to 57.1 µM), for inactives: at the top dose activity change, negative = inhibition, actives largely listed as inhibitors; hit rate 0.12% among 150,000; active means well fitted inhibition curve with a large enough effect; inconclusive means small, poorly fitted or top-dose-only effect; further: potency means the concentration at half of the fitted maximal effect; nearly all actives have a fitted effect of over 55% in size
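150 nM 12hLO, 25 mM Hepes pH 7.0 + 0.01% Triton X-100; cpd preinc 15 min RT; 40 uM arachidonic acid, 30 min RT; Fe-XO 30 min; A573/A405 ratio as read-out.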
LMNA splice mod – LMNA splicing modulation; AID 1487; Potency, µM (highest dose often 46.1 µM), for the others: at the highest dose ratio change, negative = inhibition, actives largely listed as inhibitors; HeLa LMNA splicing GFP/RFP minigene ratio, 48 h; hit rate 0.01% among 200,000; active means well fitted inhibition curve with a large enough effect in the signal ratio, with a control signal flat, not every such curve was filed as active; inconclusive means small, poorly fitted or top-dose-only effect, or effect the other way, or a change in a side signal; the % refers to the signal ratio; further: potency means the concentration at half of the fitted maximal effect
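S3 HeLa cells stably expressing lamin A-EGFP splicing minigene plus DsRed2, 600 cells/well, 48 h compound exposure at 37C. Laser-scanning cytometry; analysed as GFP (500-530 nm)/RFP (575-640 nm) total intensity ratio; 0.5% DMSO vehicle.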
An asterisk follows results filed as active; ? = inconclusive; . = not tested or not shown; [ ] = another dose, or the depositor's remark. Most compounds without a hit are left out; they make up all but 10% or so of the library. Unless noted, the call rests on the fitted dose curve; in most records, active means well fitted inhibition curve with a large enough effect (not every such curve was filed as active); inconclusive means small, poorly fitted or top-dose-only effect, or another doubt; inactive means no such curve, though single readings can be large or run the other way. Unless noted, on the % scale 0 is the no-effect control and ±100 the full control effect.

SMILES	PNC assembly inh	HPGD block	ALDH1A1 inh	ALOX12 inhib	LMNA splice mod
COc1ccccc1OCC(=O)Nc1ccc2c(c1)C(=O)N(CC1CCCO1)C2=O (stereo unspecified)	.	.	4.5µM*	.	-4%[46 µM]
CCOC(=O)Nc1ccc(OC)c([N+](=O)[O-])c1	.	.	?	.	15%[46 µM]
Cc1nc(SCC(=O)c2ccccc2)n[nH]1	?	?	22µM*	-27%	?
COc1ccc(C(=O)Nc2ccc3c4c(cccc24)CC3)cc1	19	-20%	-6%	7%	-9%
O=C1NCCN(Cc2c(F)cccc2Cl)C1CC(=O)N1CCCCO1 (stereo unspecified)	.	.	-16%	.	.
COc1ccc(/C=N/N=C2\SC(CC(=O)O)C(=O)N2c2ccccc2)c(OC)c1 (stereo unspecified)	25	-18%	20µM*	1%	1%
CCOc1ccc(C(=S)N2CCOCC2)cc1	17	-13%	-2%	-2%	5%
CCc1ccc(N/C(SC)=C(/C#N)C(N)=O)cc1	-19	-14%	6%	-3%	-2%[0.0737 µM]
COc1ccc(NC(=O)N2CCc3nc(-c4ccc(OC)cc4C)c4c(c3C2)CO[C@@H](c2ccccc2)C4)cc1	.	-6%	4µM*	-2%[11.4 µM]	-3%[9.22 µM]
Cc1ccc(-c2cc3nc(C)cc(NCc4ccco4)n3n2)cc1	-104*	?	?	3%	1%
CCOc1ccccc1NC(=O)C1CCN(S(=O)(=O)c2cccc3nonc23)CC1	.	.	.	.	23%[46 µM]
Cc1ccc(C(=O)N2CCC(Cc3ccccc3)CC2)cc1[N+](=O)[O-]	.	.	14µM*	.	?
C=CC[C@@H]1C=C[C@@H](O/N=C2/[C@H]3O[C@@H]3[C@@H](O)[C@H]3[C@H]2CCn2c(=O)n(-c4ccccc4)c(=O)n23)[C@@H](CO)O1	.	.	8%[13.5 µM]	.	.
CC(C)C[C@H](N)C(=O)N[C@H](C(=O)N[C@H](C(=O)N[C@@H](Cc1ccc(O)cc1)C(=O)N1CCC[C@H]1C(=O)N[C@@H](Cc1c[nH]c2ccccc12)C(=O)N[C@H](C(=O)N[C@@H](CCC(N)=O)C(=O)N[C@@H](CCCN=C(N)N)C(=O)O)[C@@H](C)O)C(C)C)C(C)C	.	.	18%	.	.
CCc1cnc2c(c1SCC(=O)Nc1ccc(C)cc1C)c(=O)n(C)c(=O)n2C	.	.	.	.	4%[46 µM]
Cc1oc(-c2cccs2)nc1CSCC(=O)NC1CC1	?	?	?	0%	6%
Cc1nnc(SCC(=O)N2CCc3ccccc32)s1	18	-10%	28µM*	-2%	-12%
Cc1ccc(Cn2c(CNC(=O)CCc3ccccc3)nc3cccnc32)cc1	.	.	.	.	-4%[46 µM]
COc1ccccc1/C=C/C1(C(=O)NC2CCCC2)CC(=O)N1c1ccc(F)cc1 (stereo unspecified)	-26	-12%	32µM*	3%	-10%
CC1=C(n2nnc([N+](=O)[O-])n2)C(c2cccnc2)C(C#N)=C(N)O1 (stereo unspecified)	19	-8%	1.1µM*	3%	?
O=C(NC12CC3CC(CC(C3)C1)C2)c1cc([N+](=O)[O-])ccc1N1CCOCC1	.	.	13µM*	.	.
O=C(N/C(=C\c1cccc([N+](=O)[O-])c1)C(=O)N1CCCCC1)c1cccs1	-5	-5%	20µM*	-2%	-10%
CCC1CN(C(=O)N2CCC(C(=O)NCCc3ccc(OC)cc3OC)CC2)c2cc(C)ccc2O1 (stereo unspecified)	.	.	.	.	2%[46 µM]
S=C(NCCc1ccccc1)NCCc1ccccc1	14	-2%	-7%	-16%	4%
Cc1ccc(SC(C)C(=O)NCc2ccncc2)cc1 (stereo unspecified)	.	.	-3%	.	4%[46 µM]
SMILES	PNC assembly inh	HPGD block	ALDH1A1 inh	ALOX12 inhib	LMNA splice mod
CN1CCc2c(n(CC(O)CN3C(=O)c4ccccc4S3(=O)=O)c3ccccc23)C1=O (stereo unspecified)	-3	-1%	10µM*	2%	-14%
CCN(CC)CCNC(=O)c1ccc(N2CCCCC2)c(NS(=O)(=O)c2ccc(C)cc2)c1	-20	-8%	20µM*	-3%	-2%
CCOc1ccc(OCC(=O)NCCS(=O)(=O)N2CCN(c3ccc(OC)cc3)CC2)cc1	.	.	.	.	-7%[46 µM]
Cc1cn2c(nc1=O)OC1C(O)C(COC(=O)c3ccccc3)OC12 (stereo unspecified)	-22	-1%	3.2µM*	-2%	0%
CCN(CCNC(=O)C1CCN(S(=O)(=O)c2cccc3cccnc23)CC1)c1ccccc1	-25	-18%	40µM*	-3%	-11%
O=C(COc1ccc(Cl)cc1)NCCc1csc(-c2cccc(F)c2)n1	.	.	.	.	-12%[46 µM]
Nc1nc(SCC(=O)N2CCc3ccccc3C2)[nH]c(=O)c1-c1ccccc1	-18	-26%	22µM*	2%	-4%
CCN(CC)c1ccc(NC2=C(Cl)C(=O)c3ccccc3C2=O)cc1	?	7.9µM*	10µM*	-8%	?
COc1ccc(C(=O)NN2C(=O)C3CCC(C)(C2=O)C3(C)C)cc1 (stereo unspecified)	110	-11%	2%	0%	14%[0.0737 µM]
O=C(O)c1cc(NC(=O)C2CCCO2)cc(NC(=O)C2CCCO2)c1 (stereo unspecified)	-1	-8%	15%	1%	0%
CCN(CC)S(=O)(=O)c1ccc(N2CCOCC2)c(NC(=O)c2c3c(nc4ccccc24)CCC3)c1	-26	-1%	6.3µM*	-4%	-7%
O=C(Cc1ccccc1Cl)Nc1nc2ccccc2[nH]1	.	.	25µM*	.	.
Cc1ccc(N=Cc2ccc(N(C)C)cc2)cc1C	.	.	0.56µM*	.	.
Cc1cc(C)nc(SCC(=O)OCN2C(=O)c3ccccc3C2=O)n1	?	-14%	10µM*	1%	-2%
CCN(CC)S(=O)(=O)c1ccc(Cl)nc1	.	.	-4%	.	3%[9.22 µM]
COc1cc2[nH]cc(C(=O)NCCc3ccccc3)c(=O)c2cc1OC	-100*	?	?	-1%	?
COc1ccc(NC(=O)Cn2c(=O)n(CC(=O)NCc3ccco3)c(=O)c3ccccc32)cc1OC	-11	-5%	9%	-3%	-5%
CSc1ccccc1C(=O)Nc1nccs1	-25	16µM*	?	1%	3%
O=C(CCCc1ccccc1)NCCC1=CCCCC1	.	.	?	.	4%[9.22 µM]
CCOc1ccc(NC(=O)CNC(=O)COc2ccccc2)cc1	49	.	7%	5%	2%
COc1cc(C2=NOC(C(=O)NCc3ccc(F)cc3)C2)cc(OC)c1OC (stereo unspecified)	-121*	-23%	32µM*	0%	?
O=[N+]([O-])c1ccc(N2CCN(C(=S)Nc3ccc(F)cc3F)CC2)cc1	.	.	11µM*	.	.
O=S(=O)(NCCNc1ncc(C(F)(F)F)cc1Cl)C(F)(F)F	.	.	13%	.	.
O=C(CSc1nc2ccccc2s1)Nc1cc(S(=O)(=O)N2CCOCC2)ccc1Cl	-1	-31%	22µM*	-4%	?
COc1cccc(C(=O)Nc2ccc(S(=O)(=O)Nc3onc(C)c3C)cc2)c1	19	35µM*	15%	1%	7%
S=c1[nH]nc(-c2ccco2)n1/N=C/C=C/c1ccccc1	0	14µM*	?	-6%	4%
COc1ccc(CC(=O)Nc2ccc(-c3nc4ccccc4s3)c(C)c2)cc1OC	.	.	.	.	2%[46 µM]
CC(=O)Nc1ccc(NC(=O)c2cc(CN3CCCC3)on2)cc1	.	.	.	.	-10%[46 µM]
COc1ccc(-c2cc3ccc(O)c(CN4CCC(C)CC4)c3oc2=O)cc1	.	.	.	.	-12%[46 µM]
CC(C)N(CCNC(=O)C1CCN(S(=O)(=O)N2CCOCC2)CC1)Cc1ccccc1	-102*	-17%	-3%	2%	-5%
